target: TMED9; assay: pooled miR-30 sensor sort-seq; sequence = guide strand; settings: shRNA
Note: reference of the scale not given here.

Row | Sequence | sensor-assay potency score (higher = more potent)
1 | TTGTCATACAGCTGCGTCCGGT | -1.2
2 | TCAGTAACTAAGACTCTGCAGG | -0.549
3 | TTGGAGTGAAGACAGATCTGGT | -0.176
4 | TTTAGCAGCAATTTCTGCATAG | -0.576
5 | ATGACCATGGTCTCGTCCGGGA | -0.96
6 | TGTCTTTAGCAGCAATTTCTGC | -1.06
7 | TGGGAAGTGAAAGTGAACCTGC | 0.118
8 | TTTCTGGATCTGCTCCACTTGT | -1.3
9 | TTCACCTCCACAAACATGCCAA | -0.184
10 | TTGAGGTGCCGCATCTGCCAGA | -0.928
11 | TAACACTGTGATTCTGAGGTGC | 0.27
12 | TATGACCATGGTCTCGTCCGGG | -0.321

target: TMEFF2; assay: as above; settings: shRNA

Row | Sequence | sensor-assay potency score (higher = more potent)
13 | TTGTCTGAACTGTAGTGCCCTG | -0.73
14 | TATAGAACACTGTAGTCCTTTT | -0.956
15 | TAGAATGCTCACACTTCCCATG | -0.607
16 | TACAGGACCGGGAACAACGTAT | -0.637
17 | TCAATATTACACACACACCAGA | -1.06
18 | TTAAGACATACTGAAATCGTAC | -0.191
19 | TTTTTTCACAGTGTTGTCCAGT | -0.255
20 | TAGCATTCTCTGCATAATCTGT | -0.543
21 | TTGTTGTATTGTCTGAACTGTA | -0.51
22 | TAGAACACTGTAGTCCTTTTTT | -1.55
23 | TAGATCTCTTGTCTTATTCTTT | -0.31

Source: the OligoGym collection
